According to PubChem BioAssay (Tox21):
“And” between values parts separate entries of the source, which are not always exact repeats. Equal values may be shown once. A structure can be active in one record and inactive in another. The source made the active and inactive calls. Entries that show only a call come without a potency. Unless noted, calls come from the whole dose curve; as a rule, active = well fitted curve in the direction sought with a large enough effect in the repeat runs; inconclusive = weak or mixed curves; inactive = no such curve, though single readings can be large; an effect the other way counts as inactive or inconclusive.

How the values were obtained:
[1] = qHTS assay to identify small molecule antagonists of the thyroid receptor (TR) signaling pathway - cell viability counter screen (AID 743064); note: nearly all actives have a fitted effect of over 50% in size; note: potency is the fitted concentration of half-maximal effect
Procedure, shortened: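 In rat pituitary GH3.TRE-Luc reporter cells co-exposed to compound and 1 nM T3 for 23.5 h, cytotoxicity was assessed with CellTiter-Fluor in the same wells, read by fluorescence.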

[2] = qHTS assay to identify small molecule antagonists of the thyroid receptor (TR) signaling pathway (AID 743065); note: nearly all actives have a fitted effect of over 55% in size; note: potency is the fitted concentration of half-maximal effect
Procedure, shortened: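 Antagonism measured as loss of luciferase signal in GH3 cells stably carrying a TRE-luciferase reporter, co-treated with compound and T3 (1 nM final) for 23.5 h at 37 C. Viability was read in the same well by CellTiter-Fluor.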

[3] = tested on: thyroid hormone receptor (rat, GH3 cells); assay: qHTS assay to identify small molecule agonists of the thyroid receptor (TR) signaling pathway (AID 743066; calls by dose curve)
[4] = qHTS assay to identify small molecule antagonists of the estrogen receptor alpha (ER-alpha) signaling pathway using the BG1 cell line - cell viability counter screen (AID 743081);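 note: compound given together with 17beta-estradiol as the ER stimulus; series mostly up to about 70 µM; nearly all actives have a fitted effect of over 45% in size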
Aromatase (Homo sapiens) = Aromatase (Homo sapiens) (UniProt P11511); assay: qHTS assay to identify aromatase inhibitors (AID 743083); note: series mostly up to about 70 µM; nearly all actives have a fitted effect of over 55% in size
Sequence of Aromatase (Homo sapiens) (P11511 whole entry, looked up): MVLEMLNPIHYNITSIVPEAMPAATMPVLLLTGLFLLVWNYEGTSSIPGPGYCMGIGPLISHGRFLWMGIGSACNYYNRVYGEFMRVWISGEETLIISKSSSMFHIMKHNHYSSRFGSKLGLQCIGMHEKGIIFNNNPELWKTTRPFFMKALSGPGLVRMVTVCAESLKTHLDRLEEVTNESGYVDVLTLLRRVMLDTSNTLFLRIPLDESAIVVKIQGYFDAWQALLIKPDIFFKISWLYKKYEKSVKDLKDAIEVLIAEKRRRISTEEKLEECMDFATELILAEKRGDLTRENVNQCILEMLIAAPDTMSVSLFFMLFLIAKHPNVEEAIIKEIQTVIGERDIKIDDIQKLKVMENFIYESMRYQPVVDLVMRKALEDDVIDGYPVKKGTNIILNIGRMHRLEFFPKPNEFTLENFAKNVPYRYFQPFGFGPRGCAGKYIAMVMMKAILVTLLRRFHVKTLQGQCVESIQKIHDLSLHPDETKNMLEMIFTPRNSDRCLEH

[5] = qHTS assay to identify aromatase inhibitors - cell viability counter screen (AID 743084);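 note: cells stimulated with testosterone during compound exposure; nearly all actives have a fitted effect of over 55% in size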
[6] = biological target: Aryl hydrocarbon receptor (Homo sapiens) (UniProt P35869); assay: qHTS assay to identify small molecule that activate the aryl hydrocarbon receptor (AhR) signaling pathway (AID 743085); note: nearly all actives have a fitted effect of over 15% in size; note: potency is the fitted concentration of half-maximal effect;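 for activation: HG2L7.5c1 human HepG2 liver cells with stably integrated DRE-driven firefly reporter; series mostly up to about 70 µM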
Sequence of Aryl hydrocarbon receptor (Homo sapiens) (P35869 whole entry, looked up): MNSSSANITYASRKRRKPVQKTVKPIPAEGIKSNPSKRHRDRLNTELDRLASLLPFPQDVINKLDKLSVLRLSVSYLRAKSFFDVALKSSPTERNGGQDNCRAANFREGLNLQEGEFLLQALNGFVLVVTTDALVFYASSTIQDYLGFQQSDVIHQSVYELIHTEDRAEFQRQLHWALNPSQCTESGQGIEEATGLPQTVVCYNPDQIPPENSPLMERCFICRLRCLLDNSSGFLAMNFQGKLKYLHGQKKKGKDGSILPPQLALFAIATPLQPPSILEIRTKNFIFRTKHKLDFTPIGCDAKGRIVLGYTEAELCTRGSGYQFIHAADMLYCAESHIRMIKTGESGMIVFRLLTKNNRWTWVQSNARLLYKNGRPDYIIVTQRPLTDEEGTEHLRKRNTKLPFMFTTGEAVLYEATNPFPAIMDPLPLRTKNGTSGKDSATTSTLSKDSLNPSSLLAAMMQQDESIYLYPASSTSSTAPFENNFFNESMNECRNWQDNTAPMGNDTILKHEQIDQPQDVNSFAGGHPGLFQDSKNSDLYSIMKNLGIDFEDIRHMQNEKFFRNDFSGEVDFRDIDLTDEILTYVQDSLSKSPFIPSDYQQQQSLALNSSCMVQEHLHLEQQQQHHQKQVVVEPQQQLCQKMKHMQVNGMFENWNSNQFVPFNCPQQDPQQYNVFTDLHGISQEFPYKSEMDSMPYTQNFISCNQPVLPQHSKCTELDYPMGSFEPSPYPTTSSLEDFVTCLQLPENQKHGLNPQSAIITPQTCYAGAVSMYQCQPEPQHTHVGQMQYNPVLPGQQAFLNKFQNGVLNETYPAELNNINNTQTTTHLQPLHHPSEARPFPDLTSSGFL
Procedure, shortened: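 AhR agonist activity is inferred from enhanced light output of a DRE-controlled firefly luciferase reporter in HepG2 cells, measured with ONE-Glo following 24 h treatment at 37C.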

[7] = qHTS assay to identify small molecule that activate the aryl hydrocarbon receptor (AhR) signaling pathway - cell viability counter screen (AID 743086);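 note: HepG2 liver cells carrying the AhR DRE luciferase reporter; series mostly up to about 70 µM; nearly all actives have a fitted effect of over 45% in size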
Procedure, shortened: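 Cytotoxicity counter screen: CellTiter-Fluor signal (30 min, 37 C) in 4000 HepG2 cells/well carrying the DRE-luciferase reporter, following 24 h compound exposure at 37 C.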

[8] = qHTS assay to identify small molecule antagonists of the peroxisome proliferator-activated receptor gamma (PPARg) signaling pathway - cell viability counter screen (AID 743194); note: nearly all actives have a fitted effect of over 55% in size
Procedure, shortened: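 Viability was measured as CellTiter-Glo luminescence in GeneBLAzer PPARg UAS-bla HEK293H cells. These cells had been exposed 17 h at 37 C to compounds together with rosiglitazone at 50 nM final, with the beta-lactamase readout taken in the same wells.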

[9] = qHTS assay for small molecule agonists of the antioxidant response element (ARE) signaling pathway (AID 743202; active = well fitted activation curve with a large enough effect in the signal ratio in the repeat runs, not every such curve was filed as active; inconclusive = weak or mixed curves, or effect the other way; inactive = no such curve, though single readings can be large or run the other way; the % refers to the signal ratio; note: potency is the fitted concentration of half-maximal effect)
Procedure, shortened: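 After 16 hours of compound treatment at 37 C, HepG2 cells with a stably integrated ARE-driven beta-lactamase reporter were loaded 2 hours at room temperature with LiveBLAzer B/G FRET substrate and fluorescence intensity measured.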

[10] = qHTS assay for small molecule agonists of the antioxidant response element (ARE) signaling pathway - cell viability counter screen (AID 743203; calls by dose curve; note: nearly all actives have a fitted effect of over 55% in size; note: potency is the fitted concentration of half-maximal effect)
Procedure, shortened: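 Luminescence read-out (CellTiter-Glo, 30 min at room temperature) measured cell viability in the same wells as the ARE beta-lactamase reporter. HepG2 ARE-bla cells were treated with compounds for 16 hrs at 37C/5% CO2.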

[11] = qHTS assay for small molecule activators of the heat shock response signaling pathway - cell viability counter screen (AID 743209); note: nearly all actives have a fitted effect of over 50% in size
Procedure, shortened: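 HSE-bla HeLa; 1500 cells/well; overnight 37 C, 5% CO2; compound 5 h 37 C; LiveBLAzer B/G substrate 2.5 h RT; CellTiter-Glo 30 min RT; luminescence.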

[12] = qHTS assay for small molecule activators of the heat shock response signaling pathway (AID 743210; active = well fitted activation curve with a large enough effect in the signal ratio in the repeat runs, with a control signal flat, not every such curve was filed as active; inconclusive = weak or mixed curves; the % refers to the signal ratio; note: series mostly up to about 63 µM)
Procedure, shortened: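 Compound exposure lasted 5 h at 37 C in HeLa cells carrying a heat-shock-element-driven beta-lactamase reporter. Read-out: fluorescence intensity after 2.5 h room-temperature loading with LiveBLAzer B/G FRET substrate.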

[13] = qHTS assay to identify small molecule antagonists of the estrogen receptor alpha (ER-alpha) signaling pathway - cell viability counter screen (AID 743074; calls by dose curve;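 note: HEK293 cells carrying ER-alpha-UAS-bla reporter stimulated with 17beta-estradiol; nearly all actives have a fitted effect of over 45% in size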; note: potency is the fitted concentration of half-maximal effect)
[14] = biological target: Estrogen receptor (Homo sapiens) (UniProt P03372); assay: qHTS assay to identify small molecule agonists of the estrogen receptor alpha (ER-alpha) signaling pathway (AID 743075; calls by dose curve;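 note: HEK293 GripTite cells with ER-alpha and UAS-driven beta-lactamase reporter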; note: potency is the fitted concentration of half-maximal effect)
Sequence of Estrogen receptor (Homo sapiens) (P03372 whole entry, looked up): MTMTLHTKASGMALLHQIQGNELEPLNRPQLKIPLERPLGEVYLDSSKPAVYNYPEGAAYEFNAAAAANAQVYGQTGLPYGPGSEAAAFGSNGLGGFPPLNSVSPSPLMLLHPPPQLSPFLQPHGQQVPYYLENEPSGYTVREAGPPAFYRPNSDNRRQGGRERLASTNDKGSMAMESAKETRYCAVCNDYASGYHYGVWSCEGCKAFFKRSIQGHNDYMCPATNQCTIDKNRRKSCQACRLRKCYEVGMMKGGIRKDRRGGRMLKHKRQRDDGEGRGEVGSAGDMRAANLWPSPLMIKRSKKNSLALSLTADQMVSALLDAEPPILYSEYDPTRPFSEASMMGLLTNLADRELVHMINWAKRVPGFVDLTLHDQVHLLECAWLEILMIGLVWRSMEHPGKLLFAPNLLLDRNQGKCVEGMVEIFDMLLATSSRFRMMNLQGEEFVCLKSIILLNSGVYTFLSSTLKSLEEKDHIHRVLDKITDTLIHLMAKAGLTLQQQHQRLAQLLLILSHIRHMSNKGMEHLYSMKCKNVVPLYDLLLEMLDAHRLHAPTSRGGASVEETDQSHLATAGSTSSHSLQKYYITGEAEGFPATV

[15] = biological target: Estrogen receptor (Homo sapiens) (UniProt P03372); assay: qHTS assay to identify small molecule agonists of the estrogen receptor alpha (ER-alpha) signaling pathway using the BG1 cell line (AID 743079); note: nearly all actives have a fitted effect of over 20% in size; note: potency is the fitted concentration of half-maximal effect
[16] = qHTS assay to identify small molecule antagonists of the estrogen receptor alpha (ER-alpha) signaling pathway using the BG1 cell line (AID 743080; calls by dose curve;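 note: BG1 cells stimulated with 17beta-estradiol alongside compound; series mostly up to about 70 µM; nearly all actives have a fitted effect of over 25% in size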)
Procedure, shortened: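 Luminescence from a 4×ERE-luciferase reporter in BG1-Luc-4E2 cells served as read-out. Cells, pre-cultured 5 days in stripped-serum phenol-red-free medium, were exposed to compound with 17beta-estradiol co-stimulation for 21.5 h at 37 C.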

[17] = biological target: Peroxisome proliferator-activated receptor gamma (Homo sapiens) (UniProt P37231); assay: qHTS assay to identify small molecule antagonists of the peroxisome proliferator-activated receptor gamma (PPARg) signaling pathway (AID 743191; calls by dose curve; note: nearly all actives have a fitted effect of over 30% in size; note: potency is the fitted concentration of half-maximal effect)
Sequence of Peroxisome proliferator-activated receptor gamma (Homo sapiens) (P37231 whole entry, looked up): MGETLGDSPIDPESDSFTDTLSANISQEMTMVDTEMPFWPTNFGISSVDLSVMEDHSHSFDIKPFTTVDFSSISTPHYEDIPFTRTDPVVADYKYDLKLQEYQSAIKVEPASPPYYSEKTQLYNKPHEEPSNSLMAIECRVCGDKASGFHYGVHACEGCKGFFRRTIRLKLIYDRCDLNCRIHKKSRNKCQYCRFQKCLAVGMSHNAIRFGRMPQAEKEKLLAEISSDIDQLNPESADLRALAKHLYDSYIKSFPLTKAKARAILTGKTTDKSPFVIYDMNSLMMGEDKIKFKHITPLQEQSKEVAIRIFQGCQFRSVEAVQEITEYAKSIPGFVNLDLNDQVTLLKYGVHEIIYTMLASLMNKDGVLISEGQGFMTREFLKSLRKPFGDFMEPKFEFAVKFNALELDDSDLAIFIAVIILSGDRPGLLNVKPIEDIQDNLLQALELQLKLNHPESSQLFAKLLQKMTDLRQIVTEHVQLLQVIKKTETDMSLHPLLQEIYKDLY
Procedure, shortened: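 Beta-lactamase reporter under UAS control in HEK293H PPARg-bla cells; compound treatment 17 h at 37C. Read-out: fluorescence intensity after 1 h room-temperature incubation with LiveBLAzer B/G FRET substrate.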

[18] = biological target: Peroxisome proliferator-activated receptor gamma (Homo sapiens) (UniProt P37231); assay: qHTS assay to identify small molecule agonists of the peroxisome proliferator-activated receptor gamma (PPARg) signaling pathway (AID 743094; active = well fitted activation curve with a large enough effect in the signal ratio in the repeat runs, not every such curve was filed as active; inconclusive = weak or mixed curves, or effect the other way; inactive = no such curve, though single readings can be large or run the other way; the % refers to the signal ratio)
Procedure, shortened: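 HEK293H PPARg-bla cells, 5 h settle at 37C/5% CO2; compound (DMSO) 17 h, 37C; B/G FRET substrate 1 h RT; fluorescence intensity read-out. qHTS format.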

SMILES | Potency [1] | Potency [2] | Potency [3] | Potency [4] | Potency (Aromatase (Homo sapiens)) | Potency [5] | Potency [6] | Potency [7] | Potency [8] | Potency [9] | Potency [10] | Potency [11] | outcome [12] | Potency [13] | Potency [14] | Potency [15] | Potency [16] | Potency [17] | outcome [18]
C=CC(=O)OCCCC | inactive | inactive | inactive | inactive | inactive | inactive | inactive | inactive | inactive | inactive | inactive | inactive | inactive | – | – | – | – | – | –
NCCN | inactive | – | – | inactive | inactive | inactive | inactive | inactive | inactive | inactive | inactive | inactive | inactive | inactive | 213 nM [inconclusive] (active) and inactive | 37.6 nM (active) and inactive | inactive | – | –
COc1ccc(-c2coc3cc(O)cc(O)c3c2=O)cc1 | inactive | 61.1 µM (active) | inactive | inactive | inactive | – | 9.77 µM (active) and 9.69 µM (active) | inactive | inactive | – | inactive | inactive | inactive | – | 6.97 µM [inconclusive] (active) and 13.8 µM [activator] (active) | 436 nM (active) and 864 nM (active) | – | inactive | –
C=CCOC(=O)C(=C)C | inactive | inactive | inactive | inactive | – | – | – | – | inactive | inactive | inactive | inactive | inactive | – | – | – | – | – | –
Cc1cccc(Nc2ccccc2C(=O)O)c1C | – | 21.1 µM (active) and 54.5 µM (active) | inactive | inactive | inactive | inactive | inactive | – | inactive | – | inactive | inactive | inactive | inactive | – | – | – | 43.6 µM (active) | –
CN(Cc1cnc2nc(N)nc(N)c2n1)c1ccc(C(=O)N[C@@H](CCC(=O)O)C(=O)O)cc1 | – | 335 nM (active) and 54.5 nM (active) | inactive | inactive | inactive | inactive | – | inactive | – | 9.7 nM (active) and 59.6 nM (active) | 6.1 nM (active) and 47.3 nM (active) | inactive | inactive | 239 nM (active) | inactive | inactive | – | – | –
[O-]/[N+](=N\O)c1ccccc1 | inactive | inactive | inactive | inactive | inactive | inactive | 30.6 µM (active) | inactive | inactive | – | inactive | inactive | inactive | – | inactive and 55 µM [activator] (active) | 61.1 µM (active) | – | – | inactive
c1ccc2c(c1)ccc1ncccc12 | inactive | – | – | inactive | inactive | inactive | – | – | inactive | – | inactive | inactive | inactive | inactive | – | inactive | inactive | – | inactive
C[C@]12CC[C@@H]3c4ccc(O)cc4CC[C@H]3[C@@H]1CC[C@@H]2O | inactive | 27.3 µM (active) and 30.6 µM (active) | inactive | inactive | inactive | inactive | inactive | – | inactive | – | inactive | inactive | inactive | inactive | – | – | – | – | –
C=C[C@H]1CN2CC[C@H]1C[C@@H]2[C@@H](O)c1ccnc2ccc(OC)cc12 | inactive | – | – | inactive | inactive | inactive | – | – | inactive | inactive | inactive | inactive | – | inactive | – | – | – | – | –
Cc1ccc(C(C)(C)C)c(O)c1 | – | 54.5 µM (active) | inactive | inactive | – | – | inactive | inactive | inactive | inactive | inactive | inactive | inactive | inactive | inactive | inactive | inactive | – | inactive
C=C[C@H]1CN2CC[C@H]1C[C@H]2[C@H](O)c1ccnc2ccc(OC)cc12 | inactive and 43.3 µM (active) | – | – | inactive | inactive | inactive | – | inactive | inactive | – | inactive | inactive | – | inactive | – | – | – | – | –
C=CN1CCCC1=O | inactive | – | – | inactive | inactive | inactive | inactive | – | inactive | inactive | inactive | inactive | inactive | inactive | inactive | inactive | inactive | – | inactive
OC[C@@H](O)[C@@H](O[C@@H]1O[C@H](CO)[C@H](O)[C@H](O)[C@H]1O)[C@H](O)[C@@H](O)CO | – | – | – | inactive | inactive | inactive | – | inactive | inactive | inactive | inactive | inactive | – | inactive | 3.38 µM [inconclusive] (active) and inactive | 596 nM (active) and inactive | inactive | inactive | inactive
CCCN1C=CN(C)C1 | inactive | – | – | inactive | inactive | inactive | inactive | – | inactive | inactive | inactive | inactive | – | inactive | inactive | inactive | inactive | – | –
CC1=CC(C)(C)Nc2ccccc21 | inactive | – | inactive | inactive | – | inactive | – | inactive | inactive | inactive | inactive | inactive | inactive | inactive | inactive | inactive | inactive | inactive | inactive
